# Results from ChEMBL document CHEMBL4513216, “Probing the Open Global Health Chemical Diversity Library for Multistage-Active Starting Points for Next-Generation Antimalarials” (ACS Infect Dis, 2020).
# In all, about 69,000 compounds went through this assay and about 8,600 (12%) showed an effect of 50% or more. The entries come from a sample that favours strong results as a whole.
# Test system: Plasmodium berghei
# Experiment: Screen against P. berghei liver stage (PbLuc), transformed with Luciferase, at 10uM
# Assay type: functional, HepG2
# Settings: tested at 10 uM
row,Compound,INHIBITION
1,O=C(Cc1c(F)cccc1Cl)Nc1cc(N2CCCC2)ncn1,-27.8%
2,O=C(CCN1C(=O)CCC1=O)NCC1(c2c(F)cccc2F)CCCC1,25.6%
3,CCC(c1ccc(F)cc1F)S(=O)(=O)CCO (stereo unspecified),23.8%
4,Cn1c(CCC(=O)N2CCC3(CCCO3)CC2)nc2cccnc21,27.4%
5,Cc1cc(C)cc(NC(=O)N(CCC#N)CCCN(C)C)c1,52.6%
6,Cc1ccc(CCNC(=O)NCCCC(N)=O)c(C)c1,-18.6%
7,CCOc1ccc(NC(=O)N2CCOC(C(N)=O)C2)cc1C (stereo unspecified),-5.08%
8,CN(Cc1nnc2n1CCC2)C(=O)CCc1ccc2c(c1)OCO2,-21.8%
9,CC(=O)N1CCC2(CC1)CN(C(C)C)c1ccc(F)cc12,12.2%
10,CC(C)NC(=O)Nc1nc2c(s1)CN(C(=O)NCc1cccs1)CC2,46.4%
11,Cc1nc(NCc2nonc2C)cc(C(C)Cn2nc(C)c(C)c2C)n1 (stereo unspecified),43.8%
12,O=C(Nc1ccccc1Cl)N1CCN(CC2CC2)[C@@H]2CS(=O)(=O)C[C@@H]21,52.2%
13,Cc1nn(CN(CC2CCOC2)C2CC2)c(=O)c2ccccc12 (stereo unspecified),8.86%
14,CN(CCN1CCN(c2ccccc2)CC1)C(=O)Nc1ccncc1,73.2%
15,COCCCN1CC2(CCCCN2C(=O)c2ccsc2)CC1=O (stereo unspecified),20.7%
16,Cc1cs/c(=N/C(=O)c2csc(NCC(C)C)n2)[nH]1,90.8%
17,COc1cccc2c(=O)n(Cc3nc(C)cc(O)n3)cnc12,1.56%
18,CS(=O)(=O)N1CCCC(C(=O)Nc2cnn(Cc3ccc(F)cc3)c2)C1 (stereo unspecified),30.8%
19,O=C(c1ccnc(N2CCOC(C(F)(F)F)C2)c1)N1CCCC1 (stereo unspecified),7.77%
20,CSCc1noc(-c2ccc(C)c(N3CCNC3=O)c2)n1,9.52%
21,Cn1ccc(CN2CCC(c3ccccc3)CC2)cc1=O,38%
22,CC(C)C(C(=O)N1CCC(Nc2cccnn2)CC1)n1cncn1 (stereo unspecified),57.2%

row,Compound,INHIBITION
1,Cc1cc(C)n(CC2CCCN2CC(=O)Nc2cc(C(C)C)no2)n1 (stereo unspecified),-6.44%
2,COC(=O)c1ccc(CN2CCC(c3n[nH]c(C)n3)CC2)s1,16.3%
3,COc1ccc(C(=O)N2CCOCC2c2ccc(C)o2)cc1 (stereo unspecified),68%
4,Cc1nn(-c2ccccc2)nc1C(=O)N1CCCC(n2cccn2)C1 (stereo unspecified),17.4%
5,O=c1ccc2c(n1Cc1cccnc1)CCN(CC1CCOC1)CC2 (stereo unspecified),-5.63%
6,Cc1nc(CN2C(=O)COC3(CCN(C)CC3)C2C)cs1 (stereo unspecified),8.03%
7,CCn1nc(C)c(-c2cncn2CCN(C)C2CCCC2)c1C,27.6%
8,CCOCCCOC(=O)c1ccc2c(c1)[nH]c(=O)n2C,-5.47%
9,Cc1ccsc1[C@@H]1CCN(C(=O)c2cc3ccccc3[nH]2)C[C@H]1O,66.9%
10,Cc1nc2sccn2c1CN(CCCN(C)C)Cc1ccccn1,-12.5%
11,CC(C)n1ccnc1CN1CCCN(C(=O)c2cnc[nH]2)CC1,46.3%
12,CS(=O)(=O)c1ccc(NC(=O)NC2(c3ccccc3)CCC2)cc1,36.7%
13,CC1c2cc(F)ccc2CCN1C(=O)c1[nH]c(=O)[nH]c(=O)c1N (stereo unspecified),33.4%
14,CC(C)OCc1ccccc1CNC(=O)C(C)(C)C,68.6%
15,O=C(O)[C@H]1OCC(=O)N(Cc2cccc(Cl)c2)[C@@H]1c1ccccc1,22%
16,Cc1cccc(C(=O)Nc2c(C(N)=O)n[nH]c2C)c1C,-41.9%
17,CCCn1nc(C)c(C(=O)N[C@@H]2CC[C@@H](N3CCCC3)[C@@H]2O)c1C,1.65%
18,CCN(Cc1ccncc1)Cc1c[nH]nc1-c1ccc(F)cc1,14.8%
19,CN(Cc1cc2n(n1)CCNC2)Cc1n[nH]c2c1CCCCC2,44.3%
20,CCS(=O)(=O)CCN1CCN(C(C)c2cccnc2)CC1 (stereo unspecified),24.2%
21,O=S(=O)(C1CC1)N1CCC2(CCN(Cc3nccs3)CC2)CC1,-12.1%
22,O=C(c1ccccc1)N1Cc2nccn2CC(Cn2ncccc2=O)C1 (stereo unspecified),11.5%

row,Compound,INHIBITION
1,O=C(CCn1cncn1)NCCOc1cccc(Cl)c1,10.7%
2,Cc1c(C[S+](C)[O-])cccc1NC(=O)c1cc(Cl)ccn1 (stereo unspecified),-42.1%
3,O=C1[C@H]2CN(Cc3ccoc3)C[C@H]2CN1Cc1ccncc1,45.1%
4,Cc1ccc(CCCC(=O)N2CCCC(CS(N)(=O)=O)C2)s1 (stereo unspecified),9.79%
5,COc1ccc2c(ccn2CCC(=O)NCCCC(=O)O)c1,24.7%
6,CSc1ncccc1C(=O)N1C[C@@H]2CC[C@H]1CN(C(=O)N(C)C)C2,30.3%
7,O=C(Cn1cc(-c2ccccc2)ncc1=O)Nc1ncc[nH]1,81%
8,CC(C)C(C(=O)N1CCC(N(C)c2cccnn2)CC1)n1cncn1 (stereo unspecified),36.9%
9,O=C([C@@H]1CSCN1)N1CCC2(CC1)CNCc1ccccc12,27.5%
10,CCC(=O)Nc1cccc(OCC(=O)N(C)Cc2nc(C)c[nH]2)c1,3.82%
11,CNC(=O)CN1CCC(CN(C)CCSc2ccccc2)CC1,-70.7%
12,O=C(Nc1ccccc1)c1cccc(S(=O)(=O)NC[C@@H]2C[C@H](F)CN2)c1,60.2%
13,OCc1ccc(CN(CCCn2ccnc2)Cc2cccnc2)o1,56%
14,COc1cccc(CN2CCCCCC2c2cccc(C)c2)c1O (stereo unspecified),56.1%
15,Cc1ncsc1CN1C[C@@H]2COC[C@]2(C(=O)NCC2CC2)C1,39.2%
16,CN1CSC[C@H]1C(=O)N1CCC(CCc2ccccc2)CC1,-29%
17,O=C(Cc1n[nH]c(-c2cncc(Br)c2)n1)NCc1ccncc1,29.4%
18,Cc1cccc(C)c1-c1cc(NCCO)nc2[nH]ccc12,45%
19,Cc1ccc(CN2CCN(C3CCSCC3)CC2CCO)o1 (stereo unspecified),48%
20,COCCNC(=O)c1cc(-c2cc[nH]n2)n2ccccc12,-22.5%
21,O=C1CCC2(CCN(Cc3cscn3)CC2)CN1CC1CCCO1 (stereo unspecified),-23.5%
22,COCCNC(=O)[C@@H]1C[C@@H]2CCN(c3ncccn3)C[C@H]2O1,4.57%

row,Compound,INHIBITION
1,CC(C)NC(=O)CC1(Cn2cnnn2)CCCCC1,35.8%
2,Cc1cc(S(=O)(=O)N(CC(N)=O)CC(C)C)ccc1Br,60.3%
3,OC1CCN(C2CCN(Cc3cccc(Cn4cccn4)c3)CC2)CC1,24.9%
4,N#Cc1c(F)cccc1N1CCC(C(=O)Nc2nccs2)CC1,17.5%
5,CCOCCC(=O)NCc1ccnc(NC2CC2)c1,41.5%
6,O=C(CCn1cccn1)NCCOc1ncc(Cl)cc1Cl,53.3%
7,CN(Cc1cccc(-n2cccn2)c1)c1cc(N2CCCC2)nc(N)n1,93.9%
8,O=C(NCCn1ccc(-c2ccncc2)n1)c1ccc2c(c1)OCO2,64.5%
9,Cc1ccc(S(=O)(=O)N2CCC(Oc3cccnn3)CC2)c(C)c1,49.7%
10,O=C(CCc1cccnc1)N(Cc1ccsc1)CC1CCCO1 (stereo unspecified),-9.86%
11,CCc1noc(C(C)N2CCc3c(ncn3C3CC3)C2)n1 (stereo unspecified),-1.04%
12,COc1ccccc1OC1CN(Cc2ccc(C(=O)O)cc2)C1,14.3%
13,Cc1cc(C)cc(N(C)S(=O)(=O)c2cc(C(=O)O)cs2)c1,34.7%
14,COCCN(Cc1sccc1C)Cc1nccn1CCOC,16.9%
15,CCn1ccnc1CN1CCN(CCOc2ccc(C#N)cc2)CC1,52.3%
16,COCC(=O)N1CC[C@H]2C[C@H](c3nc(C)no3)O[C@@H]2C1,-41.2%
17,CNC(=O)c1ccc(CNc2ccncc2Cl)cc1,57.7%
18,CCCc1noc(C(C)N2CC(n3cccn3)C2)n1 (stereo unspecified),8.77%
19,CCS(=O)(=O)N1CCCC2(CCCN2Cc2cccc(Cl)c2)C1 (stereo unspecified),-14.3%
20,Cc1ccc(Cl)cc1NCc1nc2[nH]c(C)c(C)c(=O)n2n1,18.3%
21,CN(C)c1cc(CNC(=O)c2cn(-c3ccc(F)cc3)nn2)ccn1,70.6%
22,COc1ccc(-n2ccc(C(=O)NCCN3CCCCC3)n2)cc1,40.2%

row,Compound,INHIBITION
1,O=c1[nH]ccn1CCCN1CC=C(c2cnn(-c3ccccc3)c2)CC1,-95.3%
2,COc1ncc(-c2c(C#N)c(N)nc3c2CCc2[nH]ccc2-3)cn1,39.05%
3,Cc1ccccc1N1CC(C)N(Cc2ccc(C)c(F)c2F)CC1=O (stereo unspecified),-8.92%
4,Cn1nc2c(cc1=O)CN(CCN1CCCC1=O)CC2,-7.35%
5,C[C@@H]1CN(C(=O)Cc2ccsc2)C[C@]12CCN(CCN(C)C)C2=O,26%
6,Cc1cc(=O)n(C)cc1NC(=O)Cc1cccc(F)c1,25.1%
7,CC(C)Oc1cc(N2CCN(Cc3ccsc3)C(CCO)C2)nc(N)n1 (stereo unspecified),49.4%
8,O=C(NCc1cn2c(n1)CN(Cc1ccncc1)CC2)C1CCC1,43.9%
9,CNS(=O)(=O)c1cccc(CNc2ncccn2)c1,50.5%
10,COC(C)(C)CC(C)NCc1cn2ccccc2n1 (stereo unspecified),8.38%
11,NC(=O)CNC(=O)c1ccc(CNCc2ccc(Cl)cc2Cl)cc1,48.9%
12,O=C(NCc1cncc2c1CCN(Cc1cccs1)C2)C1CC1,9.67%
13,Cc1ccc(C(=O)N2C[C@@H]3CC[C@H]2CN(S(=O)(=O)N(C)C)C3)c(O)c1,24.7%
14,CC(C)c1nnc2n1CC(CNCc1ccsc1)CC2 (stereo unspecified),5.85%
15,CCCc1cc(CNc2cc(CCC)nc3ccnn23)on1,53.5%
16,O=C(NCc1ccco1)[C@H]1COC[C@H]2CN(Cc3ccoc3)C[C@H]21,25.2%
17,c1ccc(-c2nc(CCNC3CCOC4(CCOCC4)C3)no2)cc1 (stereo unspecified),-6.34%
18,CCc1nccn1C1CCCN(C(=O)c2ccc3[nH]cnc3c2)C1 (stereo unspecified),3.16%
